Test results: PubChem BioAssay AID1159580 (chemical genetic matrix, 2015)
The campaign covered roughly 5,500 compounds. About 2,000 (36%) were called active. Inconclusive results (about 18%) are left out. Some of the results follow. Unmarked numbers belong to inactive results. Rule as the data show it: active = normalized growth mostly below about 0.91 (no sharp cut-off); inconclusive = no clear call, values can overlap the other calls; inactive = mostly above about 0.92.

Test: chemical genetic growth profiling, strain panel (AID 1159580);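 also: tested at 20 µM; growth read once vehicle control cultures reached saturation at 30 °C; 1 = growth at the plate median or of vehicle wells; lower values mean less growth of the strain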
Details: S. cerevisiae deletion strains, growth OD
[1] = locus YAR019C, strain CDC15, active compounds read low
[2] = locus YBL105C, strain PKC1, active compounds read low
[3] = locus YBR135W, strain CKS1, active compounds read low
[4] = locus YBR136W, strain MEC1, active compounds read low
[5] = locus YBR160W, strain CDC28, active compounds read low
[6] = locus YDL017W, strain CDC7, active compounds read low
[7] = locus YDL028C, strain MPS1, active compounds read low
[8] = locus YDL101C, strain DUN1, active compounds read low
[9] = locus YDL108W, strain KIN28, active compounds read low
[10] = locus YDL132W, strain cdc53, active compounds read low
[11] = locus YDL214C, strain PRR2, active compounds read low
[12] = locus YDR052C, strain DBF4, active compounds read low
[13] = locus YDR054C, strain cdc34, active compounds read low
[14] = locus YDR226W, strain ADK1, active compounds read low
[15] = locus YDR477W, strain SNF1, active compounds read low
[16] = locus YER123W, strain YCK3, active compounds read low
[17] = locus YER133W, strain GLC7, active compounds read low
[18] = locus YFL009W, strain cdc4, active compounds read low
[19] = locus YFL029C, strain CAK1, active compounds read low
[20] = locus YFR003C, strain YPI1, active compounds read low
[21] = locus YFR019W, strain FAB1, active compounds read low
[22] = locus YFR028C, strain CDC14, active compounds read low
[23] = locus YGR040W, strain KSS1, active compounds read low
[24] = locus YGR052W, strain FMP48, active compounds read low
[25] = locus YGR092W, strain DBF2, active compounds read low
[26] = locus YHR030C, strain SLT2, active compounds read low
[27] = locus YHR079C, strain IRE1, active compounds read low
[28] = locus YHR082C, strain KSP1, active compounds read low
[29] = locus YHR205W, strain SCH9, active compounds read low
[30] = locus YIL147C, strain SLN1, active compounds read low
[31] = locus YJL095W, strain BCK1, active compounds read low
[32] = locus YJL128C, strain PBS2, active compounds read low
[33] = locus YJL157C, strain FAR1, active compounds read low
[34] = locus YJR016C, strain ILV3, active compounds read low
[35] = locus YJR066W, strain TOR1 (second series), active compounds read low
[36] = locus YJR066W, strain TOR1, active compounds read low
[37] = locus YKL048C, strain ELM1, active compounds read low
[38] = locus YKL067W, strain YNK1, active compounds read low
[39] = locus YKL101W, strain HSL1, active compounds read low
[40] = locus YKL193C, strain SDS22, active compounds read low
[41] = locus YKL203C, strain TOR2, active compounds read low
[42] = locus YLR113W, strain HOG1, active compounds read low
[43] = locus YLR133W, strain CKI1, active compounds read low
[44] = locus YLR403W, strain SFP1, active compounds read low
[45] = locus YML070W, strain DAK1, active compounds read low
[46] = locus YMR001C, strain CDC5, active compounds read low
[47] = locus YMR205C, strain PFK2 (second series), active compounds read low
[48] = locus YMR277W, strain FCP1, active compounds read low
[49] = locus YNL006W, strain LST8, active compounds read low
[50] = locus YNL020C, strain ARK1, active compounds read low
[51] = locus YNL161W, strain CBK1, active compounds read low
[52] = locus YNL183C, strain NPR1, active compounds read low
[53] = locus YNL207W, strain RIO2, active compounds read low
[54] = locus YNL222W, strain SSU72, active compounds read low
[55] = locus YNL307C, strain MCK1 (second series), active compounds read low
[56] = locus YOL078W, strain AVO1, active compounds read low
[57] = locus YOL136C, strain PFK27, active compounds read low
[58] = locus YOR061W, strain CKA2, active compounds read low
[59] = locus YOR119C, strain RIO1, active compounds read low
[60] = locus YOR231W, strain MKK1, active compounds read low
[61] = locus YOR329C, strain SCD5, active compounds read low
[62] = locus YPL031C, strain PHO85, active compounds read low
[63] = locus YPL153C, strain RAD53, active compounds read low
[64] = locus YPL204W, strain HRR25, active compounds read low
[65] = locus YPL209C, strain IPL1, active compounds read low
[66] = locus YPL256C, strain CLN2, active compounds read low
[67] = locus YPR025C, strain CCL1, active compounds read low
[68] = locus YPR106W, strain ISR1, active compounds read low
[69] = locus YPR111W, strain DBF20, active compounds read low
[70] = strain NNK1, active compounds read low
[71] = strain TSCII, active compounds read low

Q: What does the source list for `Cc1ccc2c(c1)CCCN2CC(=O)N(c1ccccc1)C1CCCCC1`?
A: normalized growth [1]: 0.989; normalized growth [2]: 0.978; normalized growth [3]: 0.986; normalized growth [4]: 0.986; normalized growth [5]: 0.978; normalized growth [6]: 0.982; normalized growth [7]: 0.994; normalized growth [8]: 0.984; normalized growth [9]: 0.986; normalized growth [10]: 0.987; normalized growth [11]: 0.943; normalized growth [12]: 0.991; normalized growth [13]: 0.975; normalized growth [14]: 0.992; normalized growth [15]: 0.951; normalized growth [16]: 0.928; normalized growth [17]: 0.951; normalized growth [18]: 0.989; normalized growth [19]: 0.986; normalized growth [20]: 0.986; normalized growth [21]: 0.961; normalized growth [22]: 0.976; normalized growth [23]: 0.923; normalized growth [24]: 0.994; normalized growth [25]: 0.948; normalized growth [26]: 0.966; normalized growth [27]: 0.965; normalized growth [28]: 0.991; normalized growth [29]: 0.991; normalized growth [30]: 0.991; normalized growth [31]: 0.965; normalized growth [32]: 0.932; normalized growth [33]: 0.944; normalized growth [34]: 0.985; normalized growth [35]: 0.928; normalized growth [36]: 0.999; normalized growth [37]: 0.945; normalized growth [38]: 0.946; normalized growth [39]: 0.912; normalized growth [40]: 0.974; normalized growth [41]: 0.999; normalized growth [42]: 0.836 (active); normalized growth [43]: 0.937; normalized growth [44]: 0.935; normalized growth [45]: 0.912; normalized growth [46]: 0.991; normalized growth [47]: 0.955; normalized growth [48]: 0.99; normalized growth [49]: 0.992; normalized growth [50]: 0.943; normalized growth [51]: 0.983; normalized growth [52]: 0.941; normalized growth [53]: 0.98; normalized growth [54]: 0.983; normalized growth [55]: 0.948; normalized growth [56]: 0.99; normalized growth [57]: 0.925; normalized growth [58]: 0.956; normalized growth [59]: 1; normalized growth [60]: 0.907; normalized growth [61]: 0.995; normalized growth [62]: 0.95; normalized growth [63]: 0.936; normalized growth [64]: 0.957; normalized growth [65]: 0.98; normalized growth [66]: 0.884; normalized growth [67]: 0.991; normalized growth [68]: 0.97; normalized growth [69]: 0.964; normalized growth [70]: 0.973; normalized growth [71]: 0.987

Q: Which normalized growth [1] does the source give for `CCCc1cnc(N2CCN(CC(=O)N(c3ccccc3)C3CCCCC3)CC2)nc1` here?
A: 0.995

Q: And the normalized growth [2]?
A: 0.985

Q: And the normalized growth [3]?
A: 0.992

Q: What about the normalized growth [4] of the same compound?
A: 0.985

Q: And the normalized growth [5]?
A: 0.984

Q: What about the normalized growth [6] of the same compound?
A: 0.991

Q: And the normalized growth [7]?
A: 0.997

Q: And the normalized growth [8]?
A: 0.986

Q: What about the normalized growth [9] of the same compound?
A: 0.99

Q: What about the normalized growth [10] of the same compound?
A: 0.992

Q: What about the normalized growth [11] of the same compound?
A: 0.997

Q: And the normalized growth [12]?
A: 0.989

Q: What about the normalized growth [13] of the same compound?
A: 0.974

Q: And the normalized growth [14]?
A: 0.985

Q: What about the normalized growth [15] of the same compound?
A: 0.999

Q: And the normalized growth [16]?
A: 0.997

Q: And the normalized growth [17]?
A: 1

Q: What about the normalized growth [18] of the same compound?
A: 0.989

Q: What about the normalized growth [19] of the same compound?
A: 0.993

Q: What about the normalized growth [20] of the same compound?
A: 0.988

Q: What about the normalized growth [21] of the same compound?
A: 1

Q: And the normalized growth [22]?
A: 0.999

Q: And the normalized growth [23]?
A: 0.985

Q: And the normalized growth [24]?
A: 1.09

Q: And the normalized growth [25]?
A: 1

Q: What about the normalized growth [26] of the same compound?
A: 1.05

Q: What about the normalized growth [27] of the same compound?
A: 1.03

Q: And the normalized growth [28]?
A: 1.09

Q: And the normalized growth [29]?
A: 0.97

Q: And the normalized growth [30]?
A: 0.99

Q: What about the normalized growth [31] of the same compound?
A: 1.05

Q: What about the normalized growth [32] of the same compound?
A: 0.985

Q: And the normalized growth [33]?
A: 0.981

Q: What about the normalized growth [34] of the same compound?
A: 1

Q: And the normalized growth [35]?
A: 0.995

Q: What about the normalized growth [36] of the same compound?
A: 1.07

Q: And the normalized growth [37]?
A: 0.969

Q: And the normalized growth [38]?
A: 1

Q: What about the normalized growth [39] of the same compound?
A: 0.993

Q: What about the normalized growth [40] of the same compound?
A: 0.99

Q: What about the normalized growth [41] of the same compound?
A: 1.05

Q: And the normalized growth [42]?
A: 0.949

Q: And the normalized growth [43]?
A: 0.997

Q: What about the normalized growth [44] of the same compound?
A: 0.977

Q: What about the normalized growth [45] of the same compound?
A: 1.03

Q: What about the normalized growth [46] of the same compound?
A: 0.991

Q: What about the normalized growth [47] of the same compound?
A: 1.01

Q: And the normalized growth [48]?
A: 0.994

Q: What about the normalized growth [49] of the same compound?
A: 0.988

Q: And the normalized growth [50]?
A: 0.997

Q: What about the normalized growth [51] of the same compound?
A: 0.99

Q: And the normalized growth [52]?
A: 1.04

Q: What about the normalized growth [53] of the same compound?
A: 0.997

Q: And the normalized growth [54]?
A: 0.995

Q: What about the normalized growth [55] of the same compound?
A: 1

Q: And the normalized growth [56]?
A: 0.994

Q: And the normalized growth [57]?
A: 0.985

Q: What about the normalized growth [58] of the same compound?
A: 1.01

Q: What about the normalized growth [59] of the same compound?
A: 1.04

Q: And the normalized growth [60]?
A: 0.992

Q: And the normalized growth [61]?
A: 0.986

Q: What about the normalized growth [62] of the same compound?
A: 1

Q: What about the normalized growth [63] of the same compound?
A: 0.998

Q: What about the normalized growth [64] of the same compound?
A: 0.981

Q: What about the normalized growth [65] of the same compound?
A: 0.98

Q: What about the normalized growth [66] of the same compound?
A: 0.968

Q: And the normalized growth [67]?
A: 0.99

Q: And the normalized growth [68]?
A: 0.979

Q: And the normalized growth [69]?
A: 0.976

Q: What about the normalized growth [70] of the same compound?
A: 0.99

Q: What about the normalized growth [71] of the same compound?
A: 0.992
